Assay [1] relates to Zika virus NS2B-NS3 protease (unlinked complex). In words: Primary screen GU Rhodamine qHTS for Zika virus inhibitors: Unlinked NS2B-NS3 protease assay (AID 1347159). Further: nearly all actives have a fitted effect of over 60% in size. In short, it runs like this:
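Percent inhibition derives from the 15-min fluorescence change (ex 480, em 540 nm), normalized to no-enzyme and no-inhibitor wells. Reactions contained 25 nM NS2B-NS3 complex and 1.5 microM substrate in 10 mM Tris-HCl pH 8.0.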

Assay [2] relates to Zika virus NS2B-NS3 protease (linked construct). In words: Primary screen NINDS Rhodamine qHTS for Zika virus inhibitors (AID 1347160). Further: nearly all actives have a fitted effect of over 55% in size. In short, it runs like this: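 In 10 mM Tris-HCl pH 8.0 containing 0.01% Tween 20, linked NS2B-NS3 protease (25 nM final) is exposed to test compounds for 15 min. Cleavage of 1.5 microM Rhodamine110 substrate is tracked by fluorescence over 15 min.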
A general note: qHTS replaces the single test concentration by a dilution series.

Among the data in PubChem BioAssay (NCATS) are Potency values, retold here.

Results filed as inconclusive are left out. Unmarked numbers belong to inactive results. Active and inactive are the calls of the source. The call rests on the fitted dose curve; in most records, active means well fitted inhibition curve with a large enough effect; inconclusive means small, poorly fitted or top-dose-only effect; inactive means no such curve, though single readings can be large or run the other way. Where a SMILES comes first, the peptide text is derived from it. The star is where a group is joined. Cbz = O=C(OCc1ccccc1)*; CH2Cl = ClC*
Potency means the concentration at half of the fitted maximal effect.

With `CC[C@H]1OC(=O)[C@H](C)[C@@H](O[C@H]2C[C@@](C)(OC)[C@@H](O)[C@H](C)O2)[C@H](C)[C@@H](O[C@H]2O[C@H](C)C[C@H](N(C)C)[C@H]2O)[C@](C)(O)C[C@@H](C)C(=O)[C@H](C)[C@@H](O)[C@]1(C)O`, the Potency result in assay [1] and in assay [2] was “inactive” in each case.
As to `CC(C)C[C@H](NC(=O)CNC(=O)OCc1ccccc1)C(=O)N[C@@H](Cc1ccccc1)C(=O)CCl` (Cbz-Gly-Leu-Phe-CH2Cl), the Potency entry in assay [1] and in assay [2] was “inactive” throughout.
`Cc1cc(N2CCN(C(=O)Oc3ccc(-c4ccccc4)cn3)CC2)c2ccccc2n1`: the Potency result in assay [1] and in assay [2] was “inactive” throughout.
With `Nc1nc2c(ncn2C2OC3COP(=O)(O)OC3C2O)c(=O)[nH]1` (stereo not drawn), the Potency entry in assay [1] and in assay [2] was “inactive” each time.
Turning to `C=C1C(=O)OC2/C=C(\COC(C)=O)CC/C=C(\C=O)CC(OC(=O)C(C)CC)C12` (stereo not drawn), the Potency result in assay [1] and in assay [2] was “inactive” throughout.
`Cc1nc(C#Cc2ccnc(Cl)c2)c(C)n1-c1ccc(OC(F)(F)F)cc1`: the Potency entry in assay [1] and in assay [2] was “inactive” throughout.
Take `C[C@@H]1C[C@H](C)CN(CCC(=O)Nc2ccc(Br)cc2)C1`: the Potency result in assay [1] and in assay [2] was “inactive” each time.
As for `O=C(Cc1c(F)cccc1F)Nc1cc(OCc2ccc(Cl)cc2)ccn1`, the Potency entry in assay [1] and in assay [2] was “inactive” throughout.
On to `O=c1cc(OCc2ccc(F)cc2)ccn1-c1ccc(OCCN2CCCC2)cc1`, for which the Potency entry in assay [1] and in assay [2] was “inactive” throughout.
In the case of `CC(=O)OC1CC2(C)C(CCC(C)C23Cc2c(O)cc(CO)c(C=O)c2O3)C(C)(C)C1O` (stereo not drawn), the Potency entry in assay [1] and in assay [2] was “inactive” throughout.
Turning to `C[C@@H]1C[C@H]2O[C@@]3(O[C@@H]2C(C)(C)O)C(O)[C@@]2(C)C4CCC5C(C)(C)[C@@H](O[C@H]6OC[C@H](O)[C@@H](O)[C@@H]6O)CC[C@@]56C[C@@]46CC[C@]2(C)C13` (stereo partly drawn), the Potency entry in assay [1] and in assay [2] was “inactive” throughout.
Turning to `CC(=O)Nc1cccc(Nc2ncnc(N3CCC(OCc4ccc(OC(F)(F)F)cc4)CC3)n2)c1C`, the Potency entry in assay [1] and in assay [2] was “inactive” in each case.
For the compound `CC[C@H](C)/C=C(C)/C=C/C1=CC2=C(Cl)C(=O)[C@](C)(O)[C@H](OC(C)=O)[C@H]2CO1`, the Potency in assay [1] was 10 µM (active); in assay [2], 11.2 µM (active).
The like results for `C/C=C/C=C/c1cc2c(C=O)c(O)c(CC=C(C)C)cc2o1` were, in that order, 12.6 µM (active) and 17.8 µM (active).
On the same counts, the results for `NC(=O)c1cnc(N[C@@H]2CCCC[C@H]2N)nc1Nc1cccc(-n2nccn2)c1` are “inactive” and “inactive”.
For `COc1ccc2c(c1O[C@H]1CCNC1)CCC2`, the Potency entry in assay [1] and in assay [2] was “inactive” each time.
On to `c1cc(NC2CCNCC2)nc(-c2cnc3ccccn23)c1`, for which the Potency entry in assay [1] and in assay [2] was “inactive” in each case.
For `CC(=O)Nc1nc(C)c(-c2nc(N3CCCC(O)C3)no2)s1` (stereo not drawn), the Potency result in assay [1] and in assay [2] was “inactive” in each case.
Consider `CN1CC[C@@H](c2c(O)cc(O)c3c(=O)cc(-c4ccc(C(F)(F)F)cc4Cl)oc23)[C@@H]1CO`, for which the Potency entry in assay [1] and in assay [2] was “inactive” in each case.
With `Fc1ccc(-c2nc(-c3ccccc3F)[nH]c2-c2ccncc2)cc1`, the Potency entry in assay [1] and in assay [2] was “inactive” in each case.
With `COC(=O)CC[C@@H](C)C1CCC2C3CCC4C[C@H](OC(C)=O)CCC4(C)C3C[C@H](O)C21C` (stereo partly drawn), the Potency entry in assay [1] and in assay [2] was “inactive” throughout.
Consider `Cc1ccnn1-c1ccc(C(=O)N2CCN(S(=O)(=O)c3ccc(Cl)c(C(F)(F)F)c3)CC2)cc1`, for which the Potency entry in assay [1] and in assay [2] was “inactive” throughout.
As to `CC(C)CCNc1ncccc1C(=O)N1CCN(Cc2ccccc2)CC1`, the Potency entry in assay [1] and in assay [2] was “inactive” in each case.
`CC(C)(F)CC(NC(c1ccc(-c2ccc(S(C)(=O)=O)cc2)cc1)C(F)(F)F)C(=O)NC1(C#N)CC1` (stereo not drawn): the Potency entry in assay [1] and in assay [2] was “inactive” throughout.
As for `CCNC(=O)C#Cc1ccc2c(C(=Nc3ccc(CN(C)C)cc3)c3ccccc3)c(O)[nH]c2c1`, the Potency result in assay [1] and in assay [2] was “inactive” throughout.
As for `CC(=O)N[C@H]1[C@H](O[C@H]2CC[C@@]3(C)C(CC[C@]4(C)C3CC=C3C5CC(C)(C)CC[C@]5(C(=O)O)C(O)C[C@]34C)C2(C)C)O[C@H](CO[C@@H]2O[C@H](C)[C@H](O)[C@H](O)[C@H]2O[C@@H]2OC[C@@H](O)[C@H](O)[C@H]2O)[C@@H](O)[C@@H]1O` (stereo partly drawn), the Potency result in assay [1] and in assay [2] was “inactive” throughout.
For the compound `CN[C@@H]1[C@H](O[C@H]2[C@H](O[C@@H]3[C@@H](O)[C@H](O)[C@@H](N=C(N)N)[C@H](O)[C@H]3N=C(N)N)O[C@@H](C)[C@]2(O)CO)O[C@@H](CO)[C@H](O)[C@H]1O`, the Potency entry in assay [1] and in assay [2] was “inactive” throughout.
Consider `NCC1CCN(c2nccc(-c3ccc4ccccc4c3)n2)CC1`, for which the Potency entry in assay [1] and in assay [2] was “inactive” in each case.
Regarding `COc1ccccc1-c1ccc(-c2cn(C(=O)N3CCCCC3Cc3ccccc3)nn2)cc1` (stereo not drawn), the Potency result in assay [1] and in assay [2] was “inactive” each time.
